Among the test systems are DU-145 prostate; K-562 leukemia; MALME-3M melanoma; MDA-MB-231 breast; RXF 393 renal; SF-268 CNS; SF-295 CNS; SF-539 CNS; UACC-257 melanoma; M14 melanoma; HCT-15 colon; HT29 colon; SNB-75 CNS; SNB-19 CNS; U251 CNS; PC-3 prostate; SK-MEL-5 melanoma; UACC-62 melanoma; LOX IMVI melanoma; SK-MEL-28 melanoma.
Common to all, as to assay: NCI-60 one-dose screen, 48 h (100 = growth as untreated, 0 = no growth, -100 = all killed)
Common to all, as to conditions: 10 µM unless noted

Compounds without any hit were thinned out: in the full panel of roughly 83,000, 20% have a hit.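 Results are percent growth after 48 hours of single-concentration exposure. 100 means growth as in untreated cells, lower positive values show inhibition; negative values down to -100 show cell death.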 A number with no mark means an inactive call. Activity calls are given as the source filed them. Rule for the calls: active = growth percent below 10; inactive = the rest.

Turning to `FC(F)(F)c1cc(Nc2ccc3c(OCCCN4CCOCC4)cccc3n2)ccc1Cl`, the growth in the experiment on DU-145 prostate was 55.9%; in the experiment with K-562 leukemia, -31.6% (active); in the experiment on MALME-3M melanoma, 54.3%; in the experiment on MDA-MB-231 breast it was 10.1%; with RXF 393 renal, 23.9%; with SF-268 CNS, 54.6%. Further, the growth with SF-295 CNS is 0.167% (active); in the experiment with SF-539 CNS, 36.2%; in the experiment with UACC-257 melanoma it was 96.6%; with M14 melanoma it was 40.4%; with HCT-15 colon, -39.8% (active); in the experiment with HT29 colon, -22.7% (active). Moreover, the growth is 40.8% in the experiment with SNB-75 CNS; 35.9% in the experiment on SNB-19 CNS; 9.5% (active) with U251 CNS; 33.5% in the experiment with PC-3 prostate; 69.5% in the experiment with SK-MEL-5 melanoma; 55.3% with UACC-62 melanoma. Moreover, the growth with LOX IMVI melanoma was -37.6% (active); with SK-MEL-28 melanoma, 41.9%.
For `COc1ccc(/C=C(/C#N)n2nnc3cccc(F)c32)cc1`, the growth with DU-145 prostate was -10.7% (active); in the experiment with K-562 leukemia it was 12.8%; in the experiment with MALME-3M melanoma, 32.5%; in the experiment with MDA-MB-231 breast, 0.925% (active); in the experiment with RXF 393 renal, -37.9% (active); in the experiment with SF-268 CNS, 28.2%. Moreover, the growth with SF-295 CNS is 16%; with SF-539 CNS, -39.3% (active); in the experiment on UACC-257 melanoma it was 41.1%; in the experiment with M14 melanoma, -27% (active); in the experiment on HCT-15 colon, 13.2%; in the experiment on HT29 colon, 1.29% (active). Moreover, the growth in the experiment with SNB-75 CNS is -43.5% (active); with SNB-19 CNS it was 24.6%; in the experiment on U251 CNS, 14.3%; in the experiment with PC-3 prostate, 27.1%; in the experiment with SK-MEL-5 melanoma, -7.21% (active); with UACC-62 melanoma, 17.9%. Further, the figures for the growth in the experiment with LOX IMVI melanoma and in the experiment on SK-MEL-28 melanoma were 5.5% (active) and 48.1%, respectively.
Take `C[C@]12CC[C@@H]3c4cc(OC(F)F)c(OS(N)(=O)=O)cc4CC[C@H]3[C@@H]1CC[C@@H]2OS(N)(=O)=O`: the growth in the experiment on DU-145 prostate was 42.1%; in the experiment on K-562 leukemia it was 16.8%; with MALME-3M melanoma, 41%; in the experiment on MDA-MB-231 breast, 54%; with RXF 393 renal, 42.1%; with SF-268 CNS, 49.7%. The growth in the experiment on SF-295 CNS was 27.3%; in the experiment on SF-539 CNS, 26%; with UACC-257 melanoma, 62.2%; in the experiment with M14 melanoma, 31.1%; in the experiment on HCT-15 colon, 20.1%; in the experiment on HT29 colon, 106%. Further, the growth with SNB-75 CNS is -3.22% (active); in the experiment on SNB-19 CNS, 53.6%; in the experiment with U251 CNS, 33.1%; in the experiment on PC-3 prostate, 52.2%; in the experiment with SK-MEL-5 melanoma, 27%; with UACC-62 melanoma it was 54.1%. In addition, the growth in the experiment on LOX IMVI melanoma is 32.8%; in the experiment with SK-MEL-28 melanoma it was 50%.
On to `CCOC(=O)/C=C1\S/C(=N\Nc2ccc([N+](=O)[O-])cc2[N+](=O)[O-])N(Cc2ccccc2)C1=O`, for which the growth in the experiment with DU-145 prostate was 81.4%; in the experiment with K-562 leukemia it was 54.7%; with MALME-3M melanoma, 93.1%; with MDA-MB-231 breast it was 84.9%; in the experiment on RXF 393 renal, 78%; with SF-268 CNS, 89.7%. The growth in the experiment on SF-295 CNS was 95.1%; in the experiment on SF-539 CNS, 99.6%; in the experiment with UACC-257 melanoma it was 90.1%; in the experiment on M14 melanoma it was 100%; in the experiment on HCT-15 colon, 35.8%; with HT29 colon, 85.9%. Moreover, the growth was 55.7% with SNB-75 CNS; 82.9% in the experiment on SNB-19 CNS; 71.7% in the experiment on U251 CNS; 64.5% in the experiment with PC-3 prostate; 96.8% with SK-MEL-5 melanoma; 74.1% in the experiment with UACC-62 melanoma. In addition, the growth was 86% in the experiment on LOX IMVI melanoma and 98.6% with SK-MEL-28 melanoma.
For the molecule `O=c1cc(SCc2ccccc2)nc[nH]1`, the growth in the experiment with DU-145 prostate is 121%; in the experiment with K-562 leukemia it was 113%; in the experiment on MALME-3M melanoma it was 111%; in the experiment on MDA-MB-231 breast it was 113%; in the experiment on RXF 393 renal, 124%; with SF-268 CNS it was 106%. Also, the growth was 100% in the experiment on SF-295 CNS; 108% with SF-539 CNS; 108% in the experiment with UACC-257 melanoma; 106% in the experiment with M14 melanoma; 105% in the experiment on HCT-15 colon; 109% in the experiment with HT29 colon. In addition, the growth is 93.7% in the experiment on SNB-75 CNS; 107% in the experiment with SNB-19 CNS; 107% with U251 CNS; 97.7% with PC-3 prostate; 113% in the experiment with SK-MEL-5 melanoma; 108% with UACC-62 melanoma. Moreover, the growth with LOX IMVI melanoma was 107%; in the experiment on SK-MEL-28 melanoma it was 133%.
`O=c1c2cc(F)ccc2sc2c(NCCN3CCOCC3)nc3ccccc3c12`: the growth was 68.4% with DU-145 prostate; 0.338% (active) in the experiment with K-562 leukemia; 92% in the experiment with MALME-3M melanoma; 25.9% in the experiment with MDA-MB-231 breast; 72.9% in the experiment with RXF 393 renal; 68.7% in the experiment with SF-268 CNS. Further, the growth in the experiment on SF-295 CNS is 89.4%; in the experiment on SF-539 CNS, 74.7%; in the experiment with UACC-257 melanoma, 98.2%; with M14 melanoma it was 46.5%; with HCT-15 colon, 20.8%; in the experiment on HT29 colon, 21.6%. Also, the growth in the experiment on SNB-75 CNS is 59.5%; in the experiment on SNB-19 CNS it was 75.3%; in the experiment with U251 CNS, 52.4%; in the experiment on PC-3 prostate it was 69%; with SK-MEL-5 melanoma, 95.1%; in the experiment with UACC-62 melanoma, 81.5%. For the same molecule, the growth in the experiment with LOX IMVI melanoma was 20.6%; with SK-MEL-28 melanoma, 96.7%.
`O=c1c2cc(F)ccc2sc2c(N3CCCCC3)nc3ccccc3c12`: the growth is 107% in the experiment with DU-145 prostate; 112% in the experiment with K-562 leukemia; 104% in the experiment with MALME-3M melanoma; 98.9% in the experiment on MDA-MB-231 breast; 104% with RXF 393 renal; 102% in the experiment with SF-268 CNS. The growth is 101% in the experiment on SF-295 CNS; 102% with SF-539 CNS; 97.3% in the experiment on UACC-257 melanoma; 96.8% with M14 melanoma; 103% in the experiment on HCT-15 colon; 98% in the experiment on HT29 colon. In addition, the growth is 90.2% in the experiment with SNB-75 CNS; 101% in the experiment on SNB-19 CNS; 94.1% with U251 CNS; 98.1% in the experiment with PC-3 prostate; 97.8% in the experiment on SK-MEL-5 melanoma; 96.1% with UACC-62 melanoma. The growth in the experiment with LOX IMVI melanoma is 97.1%; in the experiment with SK-MEL-28 melanoma, 109%.
Turning to `Clc1ccc(C(/C=C/c2sc(Cl)nc2Cl)=N/Nc2cc(Cl)cc(Cl)c2)cc1`, the growth was 112% with DU-145 prostate; 94.6% in the experiment with K-562 leukemia; 103% in the experiment with MALME-3M melanoma; 103% in the experiment on MDA-MB-231 breast; 110% in the experiment on RXF 393 renal; 99.4% in the experiment on SF-268 CNS. The growth in the experiment with SF-295 CNS was 104%; with SF-539 CNS, 106%; in the experiment on UACC-257 melanoma it was 99.1%; in the experiment with M14 melanoma, 107%; with HCT-15 colon it was 105%; in the experiment with HT29 colon, 103%. In addition, the growth in the experiment on SNB-75 CNS is 101%; with SNB-19 CNS, 96.4%; with U251 CNS, 101%; in the experiment on PC-3 prostate, 96.7%; with SK-MEL-5 melanoma it was 103%; in the experiment with UACC-62 melanoma it was 88.6%. The growth in the experiment with LOX IMVI melanoma was 98.4%; with SK-MEL-28 melanoma, 105%.

(Values after PubChem BioAssay (NCI).)
